About 83,000 compounds went through this panel and 20% of them were active in at least one assay; those are over-represented in the sample as a whole.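 A percent growth of 40 corresponds to 60% growth inhibition; 0 means no net growth; -100 means all cells died. Active threshold: below 10.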 Activity calls are given as the source filed them.
Columns and labels:
Experiment in all cases: NCI-60 one-dose screen, 48 h (100 = growth as untreated, 0 = no growth, -100 = all killed)
EKVX NSCLC = settings: 10 µM unless noted
SN12C renal = settings: 10 µM unless noted
UO-31 renal = settings: 10 µM unless noted
TK-10 renal = settings: 10 µM unless noted
ACHN renal = settings: 10 µM unless noted
CAKI-1 renal = settings: 10 µM
CCRF-CEM leukemia = settings: 10 µM unless noted
MOLT-4 leukemia = settings: 10 µM unless noted
RPMI-8226 leukemia = settings: 10 µM unless noted
OVCAR-8 ovarian = settings: 10 µM unless noted
OVCAR-5 ovarian = settings: 10 µM unless noted
OVCAR-4 ovarian = settings: 10 µM unless noted
SK-OV-3 ovarian = settings: 10 µM unless noted
IGROV1 ovarian = settings: 10 µM unless noted
NCI/ADR-RES ovarian = settings: 10 µM unless noted
OVCAR-3 ovarian = settings: 10 µM unless noted
HS 578T breast = settings: 10 µM unless noted
A498 renal = settings: 10 µM unless noted
SR leukemia = settings: 10 µM unless noted

Structure (SMILES)	growth (EKVX NSCLC)	growth (SN12C renal)	growth (UO-31 renal)	growth (TK-10 renal)	growth (ACHN renal)	growth (CAKI-1 renal)	growth (CCRF-CEM leukemia)	growth (MOLT-4 leukemia)	growth (RPMI-8226 leukemia)	growth (OVCAR-8 ovarian)	growth (OVCAR-5 ovarian)	growth (OVCAR-4 ovarian)	growth (SK-OV-3 ovarian)	growth (IGROV1 ovarian)	growth (NCI/ADR-RES ovarian)	growth (OVCAR-3 ovarian)	growth (HS 578T breast)	growth (A498 renal)	growth (SR leukemia)
COc1cc(O)c2c(c1)/C=C/C[C@H](O)[C@H](O)C(=O)/C=C\C[C@H](C)OC2=O	44.2% (inactive)	7.02% (active)	13.1% (inactive)	34.7% (inactive)	6.98% (active)	13.6% (inactive)	8.51% (active)	5.34% (active)	-4.42% (active)	19.9% (inactive)	8.3% (active)	18.9% (inactive)	75.4% (inactive)	9.18% (active)	8.99% (active)	–	–	–	–
CCCCCCNC(=O)Oc1ccc(/C(=C(/C)c2ccc(Cl)cc2)c2ccc(OCCN3CCCC3)cc2)cc1	53.4% (inactive)	50.4% (inactive)	18.1% (inactive)	86% (inactive)	–	55.3% (inactive)	4.42% (active)	–	-35.8% (active)	56.8% (inactive)	67.8% (inactive)	54.6% (inactive)	78.8% (inactive)	32.6% (inactive)	50.4% (inactive)	23.4% (inactive)	61.1% (inactive)	–	–
COc1ccc([C@@H]2[C@@H](O)C(=O)N2c2cc(OC)c(OC)c(OC)c2)cc1	51.2% (inactive)	24.6% (inactive)	29.9% (inactive)	74.5% (inactive)	–	25.6% (inactive)	24% (inactive)	–	20.3% (inactive)	2.57% (active)	24.8% (inactive)	–	–	27.9% (inactive)	13.9% (inactive)	–	10.6% (inactive)	-20.8% (active)	–
CC(=O)NC(C)(C)C(=O)N1CCC[C@H]1C(=O)NC(C)(C)C(=O)N[C@@H](C)C(=O)NC(C)(C)C(=O)N[C@@H](C)C(=O)N[C@@H](CCC(N)=O)C(=O)NC(C)(C)C(=O)N[C@H](C(=O)NC(C)(C)C(=O)NCC(=O)N[C@@H](CC(C)C)C(=O)NC(C)(C)C(=O)N1CCC[C@H]1C(=O)N[C@H](C(=O)NC(C)(C)C(=O)NC(C)(C)C(=O)N[C@@H](CCC(N)=O)C(=O)N[C@@H](CCC(N)=O)C(=O)N[C@H](CO)Cc1ccccc1)C(C)C)C(C)C	76.7% [4.25 µM] (inactive)	32.2% [4.25 µM] (inactive)	95.8% [4.25 µM] (inactive)	87.1% [4.25 µM] (inactive)	110% [4.25 µM] (inactive)	–	62.8% [4.25 µM] (inactive)	75.3% [4.25 µM] (inactive)	1.4% [4.25 µM] (active)	71.8% [4.25 µM] (inactive)	108% [4.25 µM] (inactive)	42.7% [4.25 µM] (inactive)	–	76.9% [4.25 µM] (inactive)	99.5% [4.25 µM] (inactive)	59.2% [4.25 µM] (inactive)	82.8% [4.25 µM] (inactive)	81.9% [4.25 µM] (inactive)	83.9% [4.25 µM] (inactive)
CC1OC(O[C@@H]2[C@H](O)C(CO)OC(O[C@H]3COC(O[C@H]4CC[C@]5(C)[C@H]6CC[C@]78OC[C@@]9(CCC(C)(C)C[C@H]97)[C@H](O)C[C@@]8(C)[C@]6(C)CC[C@H]5C4(C)C)[C@@H](OC4OC(CO)[C@@H](O)[C@@H](O)[C@@H]4O)[C@@H]3O)[C@H]2OC2OC[C@@H](O)[C@@H](O)[C@@H]2O)[C@@H](O)[C@@H](O)[C@H]1O (stereo partly drawn)	-64% (active)	–	-90.8% (active)	-93.8% (active)	-92.5% (active)	-95.9% (active)	-60% (active)	-61.1% (active)	-46.3% (active)	-69% (active)	-69% (active)	-74.1% (active)	-94.3% (active)	-66.3% (active)	-44.2% (active)	-89.8% (active)	-54.4% (active)	-86.5% (active)	-51.3% (active)
CC(C)(C)n1nnnc1C(Nc1nccs1)c1cc2cccc3ccc4cccc1c4c32 (stereo not drawn)	91% (inactive)	98.5% (inactive)	84.9% (inactive)	99% (inactive)	97.4% (inactive)	51.1% (inactive)	98.7% (inactive)	96.6% (inactive)	94.9% (inactive)	97.6% (inactive)	59.7% (inactive)	95.3% (inactive)	–	85.5% (inactive)	103% (inactive)	–	88.3% (inactive)	–	84.5% (inactive)
CN1CCN(c2ccc3c(c2)nc(NNC(=O)c2ccncn2)c2cccn23)CC1	22.4% (inactive)	29.1% (inactive)	13% (inactive)	43.1% (inactive)	–	6.41% (active)	15.3% (inactive)	10.4% (inactive)	24.5% (inactive)	21.8% (inactive)	54% (inactive)	36.4% (inactive)	25% (inactive)	22.4% (inactive)	18.8% (inactive)	38% (inactive)	71.3% (inactive)	–	14.9% (inactive)
C(=C(\C1=NCCN1)n1cnc2ccccc21)/c1ccc2ccccc2c1	73.2% (inactive)	73.3% (inactive)	68% (inactive)	77.8% (inactive)	72.9% (inactive)	53.3% (inactive)	63.5% (inactive)	67% (inactive)	67.1% (inactive)	88.5% (inactive)	79.4% (inactive)	72.6% (inactive)	66% (inactive)	81.2% (inactive)	76.6% (inactive)	–	57.6% (inactive)	–	–
CN1CCN(c2nc(-c3csc(-c4ccncc4)n3)cc3ccccc23)CC1	73.5% (inactive)	70.4% (inactive)	71.4% (inactive)	75.9% (inactive)	–	58.7% (inactive)	26.5% (inactive)	40.6% (inactive)	47.1% (inactive)	84% (inactive)	76.1% (inactive)	84.9% (inactive)	86.4% (inactive)	56.8% (inactive)	68% (inactive)	–	66.1% (inactive)	–	-18.2% (active)
CC(C)(C)CC(C)(C)n1nnnc1C(Nc1ccccc1)c1cc2cccc3ccc4cccc1c4c32 (stereo not drawn)	73.5% (inactive)	78.4% (inactive)	73.1% (inactive)	94.6% (inactive)	87.5% (inactive)	55.8% (inactive)	86.7% (inactive)	73.2% (inactive)	82.2% (inactive)	86.4% (inactive)	85.3% (inactive)	82.7% (inactive)	87.1% (inactive)	92.6% (inactive)	81.7% (inactive)	–	90.3% (inactive)	–	–
CN1CCN(Cc2ccc(NC(=O)c3cncc(C#Cc4[nH]nc5ncncc45)c3)cc2C(F)(F)F)CC1	108% (inactive)	48.1% (inactive)	82.8% (inactive)	94.7% (inactive)	59.1% (inactive)	59.4% (inactive)	–	47.2% (inactive)	45.2% (inactive)	88.7% (inactive)	77.7% (inactive)	88.5% (inactive)	60.8% (inactive)	38.2% (inactive)	105% (inactive)	–	45.9% (inactive)	–	48% (inactive)
O=C(Nc1cc(Cl)cc(Cl)c1)Nc1ccc2oc(=O)ccc2c1	17% (inactive)	4.07% (active)	3.75% (active)	18.6% (inactive)	–	7.57% (active)	24.9% (inactive)	12.4% (inactive)	1.84% (active)	12.5% (inactive)	36.4% (inactive)	19.5% (inactive)	25.7% (inactive)	26.4% (inactive)	10.9% (inactive)	–	39.4% (inactive)	-8.24% (active)	3.42% (active)
Cc1cccc(NC(c2cc3cccc4ccc5cccc2c5c43)c2nnnn2C(C)(C)C)c1C (stereo not drawn)	75.2% (inactive)	93% (inactive)	66.9% (inactive)	138% (inactive)	–	66.3% (inactive)	95% (inactive)	76% (inactive)	86.9% (inactive)	92.8% (inactive)	87% (inactive)	85.2% (inactive)	–	73.6% (inactive)	89.4% (inactive)	–	88% (inactive)	–	–
CCOC(=O)/C(F)=C/C1CC1CCc1cccc(C(F)(F)F)c1 (stereo not drawn)	101% (inactive)	104% (inactive)	90.4% (inactive)	99.5% (inactive)	–	89.4% (inactive)	110% (inactive)	104% (inactive)	102% (inactive)	104% (inactive)	100% (inactive)	107% (inactive)	99.8% (inactive)	113% (inactive)	106% (inactive)	–	103% (inactive)	93.7% (inactive)	106% (inactive)

— PubChem BioAssay (NCI)
